From the supplement of paper PMC6992640
± gives the standard deviation of the averaged measurements.

Tests used:
Assay in all cases: cell viability (% of vehicle); higher = less cytotoxic
Settings in all cases: 10 µM; 72 h
HCI01 = tested on: HCI01 (cells of a triple-negative basal-like breast cancer xenograft)
HCI03 = tested on: HCI03 (cells of an ER-positive luminal breast cancer xenograft)
HCI09 = tested on: HCI09 (cells of a triple-negative luminal androgen receptor type breast cancer xenograft)
HCI11 = tested on: HCI11 (cells of an ER-positive luminal breast cancer xenograft)
HCI13 = tested on: HCI13 (cells of an ER-positive luminal breast cancer xenograft)
HCI16 = tested on: HCI16 (cells of a triple-negative basal-like breast cancer xenograft)
UCD52 = tested on: UCD52 (cells of a triple-negative basal-like breast cancer xenograft)
WHIM2 = tested on: WHIM2 (cells of a triple-negative basal-like breast cancer xenograft)
WHIM30 = tested on: WHIM30 (cells of a triple-negative basal-like breast cancer xenograft)
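Also: PDX cells carrying CMV promoter-driven luciferase, viability read as total photon flux per second by IVIS imaging following D-luciferin, vehicle control 0.1% DMSO.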

| Structure (SMILES) | cell viability (HCI01) | cell viability (HCI03) | cell viability (HCI09) | cell viability (HCI11) | cell viability (HCI13) | cell viability (HCI16) | cell viability (UCD52) | cell viability (WHIM2) | cell viability (WHIM30) |
| --- | --- | --- | --- | --- | --- | --- | --- | --- | --- |
| CC(=O)Oc1cc2c(s1)CCN(C(C(=O)C1CC1)c1ccccc1F)C2.Cl (configuration not stated) [Prasugrel hydrochloride] | 140 ± 12 | 137 | 109 ± 14 | 120 | 74.2 ± 5.5 | 149 | 110 ± 20 | 110.1 ± 0.98 | 133 ± 10 |
| Nc1ccc(S(=O)(=O)c2ccc(N)cc2)cc1 [Dapsone] | 114 ± 18 | 146 | 111 ± 3.1 | 116 | 118 ± 22 | 158 | 116 ± 4.3 | 115 ± 8.2 | 117 ± 10 |
| CC(N)(Cc1ccc(O)c(O)c1)C(=O)O (configuration not stated) [Methyldopa] | 95.3 ± 9.9 | 96.8 | 95.5 ± 7.2 | 63.1 | 126 ± 11 | 127 | 91.1 ± 2.8 | 112 ± 1.3 | 96.2 ± 3.6 |
| CCOC(=O)CCC(=O)OC1C(OC2C(C)C(OC3CC(C)(OC)C(O)C(C)O3)C(C)C(=O)OC(CC)C(C)(O)C(O)C(C)C(=O)C(C)CC2(C)O)OC(C)CC1N(C)C (configuration not stated) [Erythromycin Ethylsuccinate] | 105 ± 5.4 | 97.5 | 97.4 ± 21 | 96.1 | 69.6 ± 1.3 | 132 | 87.3 ± 4.6 | 105 ± 20 | 108 ± 16 |
| CNCC(O)c1ccc(O)c(O)c1.O=C(O)C(O)C(O)C(=O)O (configuration not stated) [Epinephrine Bitartrate] | 90.1 ± 26 | 96.3 | 89 ± 23 | 90.8 | 71.7 ± 3.3 | 96.7 | 100 ± 8.4 | 67.4 ± 26 | 110.2 ± 1.1 |
| Cl.O=C1Cc2cc(CCN3CCN(c4nsc5ccccc45)CC3)c(Cl)cc2N1 [Ziprasidone HCl] | 45.7 ± 12 | 78.6 | 33.8 ± 21 | 57.8 | 45.9 ± 5.8 | 46.5 | 130 ± 9.5 | 38.1 ± 5.7 | 123 ± 11 |
| O=C1Cc2cc(CCN3CCN(c4nsc5ccccc45)CC3)c(Cl)cc2N1 [Ziprasidone] | 98.1 ± 6.7 | 102 | 82.1 ± 4.3 | 96.1 | 95.4 ± 36 | 67.2 | 86.8 ± 2 | 95.6 ± 6.5 | 100 ± 20 |
| Cc1cc2c(s1)=Nc1ccccc1NC=2N1CCN(C)CC1 [Olanzapine] | 90.18 ± 0.87 | 107 | 105 ± 2.8 | 88.7 | 88.6 ± 14 | 112 | 87.7 ± 4.5 | 90.9 ± 8.5 | 107 ± 16 |
| CCNC(=O)CCCC=CCC1C(O)CC(O)C1C=CC(O)CCc1ccccc1 (configuration not stated) [Bimatoprost] | 80.9 ± 64 | 154 | 91.9 ± 22 | 97.5 | 118 ± 6.7 | 144 | 86.2 ± 4.6 | 98.4 ± 23 | 148 ± 9.5 |
| COC(=O)Nc1nc2ccc(S(=O)c3ccccc3)cc2[nH]1 (configuration not stated) [Oxfendazole] | 102 ± 25 | 132 | 113 ± 1.8 | 93.1 | 179 ± 34 | 147 | 95.3 ± 8 | 87 ± 7.4 | 139 ± 8.4 |
| Cc1ccc(-c2cc(C(F)(F)F)nn2-c2ccc(S(N)(=O)=O)cc2)cc1 [Celecoxib] | 139 ± 24 | 110 | 94.7 ± 7.4 | 94.4 | 94 ± 2.9 | 112 | 70.1 ± 3.8 | 93.3 ± 12 | 100.5 ± 1 |
| COc1ccccc1N1CCN(CC(O)COc2cccc3ccccc23)CC1 (configuration not stated) [Naftopidil] | 116 ± 8.4 | 84.3 | 87.2 ± 14 | 107 | 103 ± 19 | 108 | 67.4 ± 2.8 | 89.8 ± 24 | 104 ± 12 |
| NCCCC(O)(P(=O)([O-])O)P(=O)(O)O.O.O.O.[Na+] [Alendronate] | 89.6 ± 12 | 123 | 85.1 ± 12 | 69.5 | 106 ± 5.1 | 109 | 94.7 ± 19 | 104 ± 5.2 | 97.5 ± 11 |
| CC1=C2N=C(C=C3N=C(C(C)=C4[N-]C(C)(C5N=C1C(C)(CCC(=O)NCC(C)OP(=O)([O-])OC1C(CO)OC(n6cnc7cc(C)c(C)cc76)C1O)C5CC(N)=O)C(C)(CC(N)=O)C4CCC(N)=O)C(C)(CC(N)=O)C3CCC(N)=O)C(C)(C)C2CCC(N)=O.[CH3-].[Co+3] (configuration not stated) [Methylcobalamin] | 81.6 ± 13 | 132 | 112 ± 14 | 91.1 | 112 ± 2.5 | 106 | 112 ± 9.1 | 91.3 ± 23 | 106.57 ± 0.028 |
| Nc1nc(=O)c2nc(CNc3ccc(C(=O)NC(CCC(=O)O)C(=O)O)cc3)cnc2[nH]1 (configuration not stated) [Folic acid] | 103 ± 21 | 118 | 97.5 ± 12 | 85.3 | 101 ± 2.8 | 117 | 92.4 ± 23 | 96.1 ± 4.2 | 101 ± 8.4 |
| CN(C)CCN(Cc1ccccc1)c1ccccn1.Cl [Tripelennamine HCl] | 89.8 ± 3.5 | 62.6 | 94.4 ± 2.5 | 80.6 | 89.3 ± 1.7 | 99.9 | 81.03 ± 0.58 | 111.1 ± 0.86 | 94.2 ± 7.7 |
| CCCCCCOC(=O)N=C(N)c1ccc(NCc2nc3cc(C(=O)N(CCC(=O)OCC)c4ccccn4)ccc3n2C)cc1.CS(=O)(=O)O [Dabigatran etexilate mesylate] | 98.8 ± 8.5 | 126 | 81.5 ± 8.2 | 99.4 | 106 ± 23 | 94.6 | 98.4 ± 9 | 63.2 ± 3.8 | 104 ± 5.8 |
| OCC(CO)NC1CC(O)(CO)C(O)C(O)C1O (configuration not stated) [Voglibose] | 106 ± 13 | 109 | 93 ± 17 | 89.1 | 58.7 ± 0.94 | 129 | 80.3 ± 5.1 | 117 ± 27 | 110 ± 8.8 |
| CN1C2=CC(=O)C(=NNC(N)=O)C=C2CC1S(=O)(=O)[O-].[Na+] (configuration not stated) [Carbazochrome sodium sulfonate (AC-17)] | 99.8 ± 0.3 | 129 | 105.4 ± 0.44 | 94.6 | 81 ± 18 | 124 | 99 ± 19 | 99.4 ± 21 | 134 ± 9.7 |

| Structure (SMILES) | cell viability (HCI01) | cell viability (HCI03) | cell viability (HCI09) | cell viability (HCI11) | cell viability (HCI13) | cell viability (HCI16) | cell viability (UCD52) | cell viability (WHIM2) | cell viability (WHIM30) |
| --- | --- | --- | --- | --- | --- | --- | --- | --- | --- |
| CCCCC(=O)OC1CCC2C3CCc4cc(O)ccc4C3CCC12C (configuration not stated) [Estradiol valerate] | 157 ± 47 | 122 | 98.1 ± 4.8 | 91.3 | 182 ± 36 | 137 | 90.6 ± 7.6 | 88.9 ± 8.9 | 134 ± 9.2 |
| Cl.NCCS [Cysteamine HCl] | 112 ± 4.3 | 112 | 93.4 ± 4.4 | 95.8 | 79.5 ± 5.4 | 108 | 92.8 ± 18 | 102.7 ± 1 | 102 ± 7 |
| O=C(CCCN1CCC(O)(c2ccc(Cl)cc2)CC1)c1ccc(F)cc1 [Haloperidol] | 63.3 ± 37 | 102 | 86.1 ± 10 | 90 | 89.6 ± 9.9 | 117 | 61.6 ± 2.5 | 90.8 ± 36 | 121 ± 8.7 |
| CC(=O)Oc1ccc(C(c2ccc(OC(C)=O)cc2)c2ccccn2)cc1 [Bisacodyl] | 53.2 ± 14 | 130 | 30.9 ± 6.2 | 50.3 | 184 ± 16 | 70.9 | 80.9 ± 17 | 111 ± 43 | 76.5 ± 1.4 |
| OC(Cn1cncn1)(Cn1cncn1)c1ccc(F)cc1F [Fluconazole] | 71.5 ± 43 | 153 | 99.3 ± 22 | 94.2 | 112 ± 4.8 | 119 | 76.5 ± 8.7 | 99.2 ± 27 | 180 ± 2.3 |
| COc1cc(C)c(C=CC(C)=CC=CC(C)=CC(=O)O)c(C)c1C [Acitretin] | 113 ± 9.7 | 72.4 | 90.9 ± 14 | 86.5 | 83 ± 13 | 76.7 | 130 ± 8.7 | 90.5 ± 16 | 145 ± 42 |
| Cl.NC1=NCC2c3ccccc3Cc3ccccc3N12 (configuration not stated) [Epinastine HCl] | 102 ± 1.5 | 94.8 | 82.5 ± 4.8 | 95.5 | 79.4 ± 1.9 | 118 | 79 ± 1.4 | 96.5 ± 8.4 | 89.3 ± 7 |
| Cc1ccc(S(=O)(=O)NC(=O)NN2CC3CCCC3C2)cc1 (configuration not stated) [Gliclazide] | 93.2 ± 72 | 143 | 90.8 ± 21 | 90.2 | 105 ± 4.1 | 122 | 95.6 ± 12 | 125 ± 8.1 | 125 ± 9.6 |
| OC[C@@H](O)[C@@H](O)[C@H](O)[C@H](O)CO [D-Mannitol] | 74.7 ± 26 | 95.7 | 93.1 ± 16 | 83.2 | 88.7 ± 6.7 | 114 | 74 ± 2.5 | 97.5 ± 16 | 115 ± 6.2 |
| Clc1ccc(COC(Cn2ccnc2)c2ccc(Cl)cc2Cl)c(Cl)c1 (configuration not stated) [Miconazole] | 109 ± 41 | 87.6 | 62.3 ± 36 | 82 | 47.3 ± 10 | 120 | 74.4 ± 3 | 99.6 ± 24 | 128 ± 3.7 |
| COc1cc(NC(C)CCCN)c2ncccc2c1.O=P(O)(O)O.O=P(O)(O)O (configuration not stated) [Primaquine Diphosphate] | 56.3 ± 9.8 | 95.2 | 29.3 ± 9.9 | 49 | 68.2 ± 11 | 116 | 75.7 ± 10 | 70.5 ± 11 | 112 ± 1.8 |
| O=c1sn(-c2cccc3ccccc23)c(=O)n1Cc1ccccc1 [Tideglusib] | 119 ± 20 | 114 | 98.2 ± 11 | 96.3 | 95.7 ± 14 | 94.7 | 78.4 ± 1.8 | 86.22 ± 0.6 | 131 ± 9.7 |
| Cl.N=C(N)N [Guanidine HCl] | 77.2 ± 10 | 96.3 | 96.5 ± 9.5 | 85.6 | 125 ± 4.1 | 126 | 79.1 ± 8.1 | 97.7 ± 5.6 | 135 ± 2.3 |
| CC(=O)Oc1cccc2c1C(=O)c1c(OC(C)=O)cc(C(=O)O)cc1C2=O [Diacerein] | 57 ± 39 | 93.9 | 79.1 ± 34 | 77.8 | 109 ± 11 | 146 | 98.6 ± 6.8 | 123 ± 39 | 60.3 ± 16 |
| CC(=O)O[C@H]1C(=O)[C@@]2(C)[C@H]([C@H](OC(=O)c3ccccc3)[C@]3(O)C[C@H](OC(=O)[C@H](O)[C@@H](NC(=O)c4ccccc4)c4ccccc4)C(C)=C1C3(C)C)[C@]1(OC(C)=O)CO[C@@H]1C[C@@H]2O [Paclitaxel (Taxol)] | 124 ± 7.2 | 92.4 | 95 ± 4.1 | 96.5 | 100 ± 8.8 | 156 | 66.2 ± 4.7 | 92.9 ± 12 | 114 ± 7.4 |
| CCNC1CN(CCCOC)S(=O)(=O)c2sc(S(N)(=O)=O)cc21 (configuration not stated) [Brinzolamide] | 108 ± 12 | 142 | 97.6 ± 15 | 139 | 132 ± 16 | 100 | 88.17 ± 0.49 | 104 ± 12 | 96.6 ± 7.1 |
| O=C(C=Cc1ccc(O)c(O)c1)OC1CC(O)(C(=O)O)CC(O)C1O (configuration not stated) [Chlorogenic acid] | 104 ± 3.3 | 153 | 119 ± 45 | 95.8 | 107 ± 6.4 | 116 | 113 ± 2.8 | 101 ± 14 | 77 ± 12 |
| CC(=O)OCC[N+](C)(C)C.[Cl-] [Acetylcholine Chloride] | 104 ± 23 | 85.8 | 95.1 ± 7.5 | 87.1 | 101 ± 9.6 | 97.8 | 69.3 ± 1.8 | 96.7 ± 6.8 | 107 ± 21 |
| NC(=O)c1cn(Cc2c(F)cccc2F)nn1 [Rufinamide] | 93.3 ± 16 | 137 | 106 ± 14 | 99.1 | 103 ± 10 | 106 | 96.9 ± 3.1 | 93.3 ± 18 | 124 ± 1.8 |
